One assay concerns HB3. The assay can be described thus: qHTS profiling for inhibitors of Plasmodium falciparum proliferation (AID 504749). Conditions: P. falciparum in erythrocytes, SYBR Green DNA, 72 h; series mostly up to 28.7 µM. The essentials:
(§1)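 Each compound contacts P. falciparum-infected red blood cells for 72 h at 37 C; lysis buffer (Tris, EDTA, saponin, Triton X, SYBR Green I) is added and fluorescence measured next morning; values normalized to controls.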
In general terms: Quantitative high-throughput screening tests each substance at several concentrations.

The next assay relates to PAD. The description is as above. Conditions: P. falciparum in erythrocytes, SYBR Green DNA, 72 h; series mostly up to 28.7 µM. The essentials: as §1
In another assay the test system is PC26. Described as above. The settings on record: P. falciparum in erythrocytes, SYBR Green DNA, 72 h; series mostly up to 28.7 µM. The essentials: as §1
The subject of a further assay is TAB113. The assay is described as above. The settings on record: P. falciparum in erythrocytes, SYBR Green DNA, 72 h; series mostly up to 28.7 µM. The essentials: as §1
In the next assay the test system is W2. Described as above. The settings on record: P. falciparum in erythrocytes, SYBR Green DNA, 72 h; series mostly up to 28.7 µM. In outline:
as §1

Another assay relates to HEK293. The assay is described as follows: Cytotoxic Profiling of Annotated Libraries Using Quantitative High-Throughput Screening (AID 1296008). For max response: % is set by controls: 0 for no effect and ±100 for the full control effect. Conditions: Five cell lines viability, CellTiter-Glo ATP luminescence, 48-72 h; max response: stronger effect = lower value. In outline: (§2)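 Cells exposed to compounds for 48 or 72 hr at 37 degrees Celsius. Viability read as ATP-coupled luminescence with CellTiter-Glo after 10 min at room temperature.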
(In general: Cellular ATP, detected with luciferase, serves as a proxy for viable cell number.)

In the next assay the test system is KB-3-1. The description is as above. The settings on record: Five cell lines viability, CellTiter-Glo ATP luminescence, 48-72 h; max response: stronger effect = lower value. In outline:
as §2

The subject of another assay is ICS. The assay can be described thus: qHTS profiling for inhibitors of Plasmodium falciparum proliferation (AID 504749). Conditions: P. falciparum in erythrocytes, SYBR Green DNA, 72 h; series mostly up to 28.7 µM. The essentials: as §1
For the next assay, the system named is JCK. The description is as above. Conditions: P. falciparum in erythrocytes, SYBR Green DNA, 72 h; series mostly up to 28.7 µM. The essentials:
as §1

Another assay concerns N140. Described as above. Conditions: P. falciparum in erythrocytes, SYBR Green DNA, 72 h; series mostly up to 28.7 µM. In outline: as §1
Another assay concerns P93_24. The description is as above. Conditions: P. falciparum in erythrocytes, SYBR Green DNA, 72 h; series mostly up to 28.7 µM. In outline: as §1
Another assay relates to P94_40. Described as above. The settings on record: P. falciparum in erythrocytes, SYBR Green DNA, 72 h; series mostly up to 28.7 µM. In outline: as §1
A further assay deals with PC15. The assay is described as above. Conditions: P. falciparum in erythrocytes, SYBR Green DNA, 72 h; series mostly up to 28.7 µM. In outline:
as §1

Another assay concerns PC49. Described as above. The settings on record: P. falciparum in erythrocytes, SYBR Green DNA, 72 h; series mostly up to 28.7 µM. In outline:
as §1

The test system of another assay is SC27B. The assay is described as above. Conditions: P. falciparum in erythrocytes, SYBR Green DNA, 72 h; series mostly up to 28.7 µM. In outline: as §1
Another assay relates to TAB109. The description is as above. The settings on record: P. falciparum in erythrocytes, SYBR Green DNA, 72 h; series mostly up to 28.7 µM. The essentials:
as §1

A further assay concerns TAB165. The assay is described as above. The settings on record: P. falciparum in erythrocytes, SYBR Green DNA, 72 h; series mostly up to 28.7 µM. The essentials:
as §1

The subject of another assay is HaCat. The assay can be described thus: Cytotoxic Profiling of Annotated Libraries Using Quantitative High-Throughput Screening (AID 1296008). For max response: % is set by controls: 0 for no effect and ±100 for the full control effect. Conditions: Five cell lines viability, CellTiter-Glo ATP luminescence, 48-72 h; max response: stronger effect = lower value. The essentials: as §2
Another assay deals with NIH3T3. The assay is described as above. The settings on record: Five cell lines viability, CellTiter-Glo ATP luminescence, 48-72 h; max response: stronger effect = lower value. In outline: as §2

Values joined by “and” are separate entries in the source; they are usually repeats but may differ in a detail not shown here. Identical values can stand only once. Inconclusive results are not listed. A number with no mark means an inactive call. Active and inactive are the calls of the source. Calls come from the whole dose curve; as a rule, active = well fitted inhibition curve with a large enough effect; inconclusive = small, poorly fitted or top-dose-only effect; inactive = flat fitted curve, though single readings scatter.
Note: nearly all actives have a fitted effect of over 60% in size.
Potency is the fitted concentration of half-maximal effect.

Take `CN(C)CCOC(c1ccc(Cl)cc1)c1ccccn1` (stereo not drawn): the Potency entry in the assay with HB3, with PAD, in the assay with PC26 and in the assay with TAB113 was “inactive” throughout. For the same molecule, in the assay on W2, the Potency was 1.07 µM (active). Further, the max response is -23.8% in the assay on HEK293 and 10.7% in the assay with KB-3-1.

For the molecule `CC(=O)OC[C@H]1O[C@@H](n2ncc(=O)[nH]c2=O)[C@H](OC(C)=O)[C@@H]1OC(C)=O`, the Potency entry in the assay on HB3, in the assay with ICS, with JCK, in the assay on N140, in the assay with P93_24 and with P94_40 was “inactive” each time. In addition, the Potency entry in the assay on PAD, with PC15, in the assay on PC26, with PC49, with SC27B and in the assay on TAB109 was “inactive” in each case. Also, the Potency result in the assay with TAB165 and with W2 was “inactive” throughout. For the same molecule, in the assay with HEK293, the Potency is 0.944 µM (active). For the same molecule, the max response in the assay on HaCat is -1.52%.

In the case of `COc1cc(C(=O)N2CCCCCCC2)cc(OC)c1OC`, the Potency result in the assay with HB3, with ICS, in the assay with JCK, with N140, with P93_24 and in the assay on P94_40 was “inactive” each time. Moreover, the Potency entry in the assay on PAD, with PC15, in the assay on PC26, with PC49, in the assay with SC27B and in the assay on TAB109 was “inactive” in each case. Moreover, the Potency entry in the assay on TAB113, with TAB165 and in the assay on W2 was “inactive” each time. In addition, the max response in the assay with HEK293 was 0.115%; in the assay on NIH3T3, 2.92%. The molecule was classed as inactive in the assay on HaCat.

As for `CC(C)(C)CC(C)(C)c1ccc(O)c(-n2nc3ccccc3n2)c1`, the Potency with HB3 is 11.2 µM (active); in the assay with ICS, 5.01 µM (active); in the assay on P93_24, 10 µM (active); with PC49, 10 µM (active); with SC27B, 11.2 µM (active); with TAB113, 10 µM (active). For the same molecule, the Potency with TAB165 was 12.6 µM (active); in the assay on W2, 6.01 µM (active). Also, the Potency result in the assay on JCK and with PC26 was “inactive” each time. Besides, the max response was -0.0454% with HEK293, 2.75% in the assay with KB-3-1 and 3.67% with NIH3T3. The molecule was called inactive with HaCat.

On to `CCc1nn(CCCN2CCN(c3cccc(Cl)c3)CC2)c(=O)n1CCOc1ccccc1`, for which the max response in the assay on KB-3-1 was 3.08% and -5.51%.

Regarding `Cc1cccc(C)c1NC(=O)CN1CCCC1`, the Potency entry in the assay on HB3, in the assay on ICS, with JCK, with N140, in the assay on P93_24 and with P94_40 was “inactive” in each case. Also, the Potency result with PAD, with PC15, with PC26, in the assay with PC49, in the assay on SC27B and in the assay on TAB109 was “inactive” each time. Besides, the Potency result in the assay with TAB165 was “inactive”. Further, the max response in the assay on HEK293 was 0.0979%; in the assay on KB-3-1, 8.28%; with NIH3T3 it was 1.81%. Further, the call in the assay with HaCat was inactive.

With `CO[C@]12C[C@@H](COC(=O)c3cncc(Br)c3)CN(C)[C@@H]1Cc1cn(C)c3cccc2c13`, the Potency entry in the assay on HB3, in the assay on JCK, in the assay on PC49, with SC27B and in the assay on TAB113 was “inactive” in each case. Moreover, in the assay with W2, the Potency is 6.75 µM (active). For the same molecule, the max response is -26.4% in the assay with HEK293, 9.31% with KB-3-1 and 0.842% with NIH3T3. In the assay with HaCat, the molecule was classed as inactive.

Consider `CN=C(N)NCCC[C@H](N)C(=O)O`, for which the max response in the assay on KB-3-1 was -24.2% and -3.13% and -1.75%.

`Cc1cc2c(OCC(CNC(C)(C)C)OC(=O)c3ccccc3)cccc2[nH]1` (stereo not drawn): the Potency in the assay on ICS was 8.91 µM (active); in the assay on W2, 2.13 µM (active). The Potency entry with JCK, with PAD, in the assay with PC15, in the assay on PC26, in the assay with PC49 and with SC27B was “inactive” in each case. Also, the Potency result with TAB113 was “inactive”. In addition, in the assay with HEK293, the molecule was called inactive. For the same molecule, the results for the max response in the assay with HaCat, with KB-3-1 and in the assay on NIH3T3 were 1.54%, -8.32% and 2.07%, respectively.

For `Oc1ccccc1C=NCc1ccccc1`, the Potency result in the assay on HB3, in the assay on ICS, in the assay with JCK, in the assay on N140, in the assay with P93_24 and in the assay with P94_40 was “inactive” in each case. In addition, the Potency entry in the assay with PAD, in the assay on PC15, in the assay on PC26, in the assay on PC49, in the assay with SC27B and in the assay with TAB109 was “inactive” each time. In addition, the Potency entry in the assay on TAB113, in the assay on TAB165 and with W2 was “inactive” each time. Further, the values for the max response with HEK293 and with HaCat were -3.05% and -1.46%, respectively. Further, the result with NIH3T3 was inactive.

For the molecule `CN1CCC[C@@H]1CCO[C@](C)(c1ccccc1)c1ccc(Cl)cc1`, the Potency result in the assay with HB3, in the assay with JCK, in the assay on P94_40, in the assay on PAD, in the assay with PC26 and with SC27B was “inactive” throughout. The Potency result with TAB113 is “inactive”. For the same molecule, the Potency with ICS is 10 µM (active); in the assay with W2, 13.5 µM (active); with HEK293, 15 µM (active); with HaCat, 26.6 µM (active). The max response in the assay with KB-3-1 is -2.14%.

With `CN(Cc1ccc(C(C)(C)C)cc1)Cc1cccc2ccccc12`, the Potency result with JCK, with N140, with PAD, in the assay with PC15, in the assay with PC26 and with PC49 was “inactive” each time. In addition, the Potency result in the assay with SC27B and with TAB109 was “inactive” throughout. The Potency in the assay on W2 was 9.53 µM (active). Also, the max response in the assay with KB-3-1 was -4.26% and -7.03%; in the assay on NIH3T3, -14%.

On to `CCOC(=O)[C@H](CCc1ccccc1)N[C@@H](C)C(=O)N1[C@H](C(=O)O)C[C@H]2CCCC[C@@H]21`, for which the Potency result in the assay on HB3, with ICS, in the assay with JCK, in the assay on N140, with P93_24 and with P94_40 was “inactive” each time. Also, the Potency entry in the assay on PAD, in the assay on PC15, with PC26, in the assay on PC49, in the assay with SC27B and with TAB109 was “inactive” throughout. Further, the Potency result in the assay with TAB113, in the assay with TAB165 and in the assay on W2 was “inactive” in each case. For the same molecule, the max response in the assay on KB-3-1 is 8% and -12.5%.

As for `Cc1ccc(S(=O)(=O)NC(=O)NC2CCCC2)cc1`, the Potency result in the assay with HB3, in the assay with ICS, in the assay on JCK, in the assay with N140, in the assay with P93_24 and in the assay on P94_40 was “inactive” throughout. Moreover, the Potency result in the assay with PAD, in the assay with PC15, in the assay on PC26, in the assay with PC49, with SC27B and in the assay on TAB109 was “inactive” throughout. The Potency result in the assay on TAB113, in the assay with TAB165 and with W2 was “inactive” each time. Further, the max response with HEK293 was -5.76%; with HaCat, 2.64%; in the assay on KB-3-1, 5.86%; in the assay on NIH3T3 it was 3.93%.

Source of the values: PubChem BioAssay (NCATS).
